HCV inh: blocks hepatitis C virus; AID 651820; Potency, µM (highest dose often 41.8 µM), without a hit: at the highest dose activity change, negative = inhibition, usual class: inhibitors; Huh7.5.1 HCVcc-Cre infection, luciferase reporter, 44 h; 340,000 compounds, 3.4% hits; further: potency means the concentration at half of the fitted maximal effect; on the % scale 0 is the no-effect control and ±100 the full control effect
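Reporter virus HCVcc-Cre (~0.5 moi) infects cells exposed to compound; seeding density 1,000 cells/well with 4 h settling beforehand. Luminescence, 15 sec read, taken 44 h post-infection following a 15 min RT substrate incubation.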
Cycloheximide cs: counter-screen for Shiga toxin inhibitors: cycloheximide protein synthesis inhibition; cell reporter, cycloheximide protein synthesis inhibition counterscreen; max response, %; 300,000 compounds, 12% hits; in the data active means max response mostly above about 13%, no sharp cut-off; inactive means mostly below about 14%; further: read at 38.3 µM for the half of the compounds with a filed dose; 0% is about no effect
AMA1-RON2 inh: disrupts binding of P. falciparum AMA1 to RON2; AlphaScreen AMA1-biotinylated RON2 peptide binding; AID 720542; 360,000 compounds, 0.2% hits; Potency, µM (highest dose often 58.2 µM), for the others: top-dose activity change, negative = inhibition, most hits filed as inhibitors;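 further: potency means the concentration at half of the fitted maximal effect; 0% = vehicle wells and -100% = peptide control; nearly all actives have a fitted effect of over 45% in size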
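AMA1 (3D7) with his tag at 25 nM final met compounds first, then biotinylated RON2 peptide at 25 nM; detection used donor plus acceptor beads, 10 µg/mL apiece, read by AlphaScreen after 30 min at room temperature.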
Shiga toxin inh: blocks Shiga toxin action in Vero cells | Vero cells, Shiga toxin protein synthesis inhibition reporter | inhibition, % at 38.7 µM | 290,000 compounds, 9.2% hits | AID 2315; in the data active means inhibition mostly above about 28%, no sharp cut-off; inactive means mostly below about 43%; further: 0% is about no effect
Pf growth 48h: inhibits P. falciparum growth in the first generation, 48 h | P. falciparum luciferase growth in erythrocytes, 48 h | AID 504832 | Potency, µM (series often up to 28.7 µM), inactives show at the top dose activity change, negative = inhibition, usual class: inhibitors | 310,000 compounds, 5.9% hits; further: potency means the concentration at half of the fitted maximal effect; on the % scale 0 is the no-effect control and ±100 the full control effect
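Erythrocytes infected with P. falciparum carrying an integrated firefly luciferase reporter (2% hematocrit, 0.1% parasitemia final) were exposed to compounds in RPMI 1640 with 0.5% Albumax at 37 C, 5% CO2. Growth inhibition was scored as reduced luminescence.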
Pf growth 96h: P. falciparum growth inhibition at 96 hour, primary screen for plastid delayed-death inhibitors; P. falciparum luciferase reporter growth, 96 h; Potency, µM (top dose mostly 28.7 µM), for inactives: top-dose activity change, negative = inhibition, usual class: inhibitors; 320,000 compounds, 6.9% hits; further: potency means the concentration at half of the fitted maximal effect; on the % scale 0 is the no-effect control and ±100 the full control effect
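P. falciparum expressing integrated firefly luciferase, in erythrocytes at 2% hematocrit, 0.05% parasitemia, incubated with compounds 96 h at 37 C, 5% CO2. Growth inhibition read as loss of luminescence; two-generation exposure targets delayed-death apicoplast inhibitors.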
Starred values were filed as active, the others as inactive; i = inactive; ? = inconclusive; · = no result given; [ ] = dose if it differs, or a comment. A selection: hits, their analogues and other compounds. The true share with any hit is near 21%. Unless noted, the call rests on the fitted dose curve; in most records, active means well fitted curve in the direction sought with a large enough effect; inconclusive means small, poorly fitted or top-dose-only effect, or another doubt; inactive means no such curve, though single readings can be large; an effect the other way counts as inactive or inconclusive.

SMILES | HCV inh | Cycloheximide cs | AMA1-RON2 inh | Shiga toxin inh | Pf growth 48h | Pf growth 96h
Cc1cc(=O)n(Nc2ccccc2)c(O)c1C#N | · | · | 11% | · | · | ·
CCN1C[C@@H]2[C@@H]3C(=O)N(Cc4ccccc4)C(=O)[C@@H]3[C@](C)(C1=O)N2C(=O)c1ccc(Cl)c(Cl)c1 | 16% | · | 2% | · | · | ·
COc1cccc(CN(C(=O)c2ccc([N+](=O)[O-])cc2)C2CCS(=O)(=O)C2)c1 (stereo not drawn) | 21% | -3 | 11% | -4 | 9% | 0%
Cc1cc(C=C2C(=O)c3ccccc3C2=O)c(C)n1-c1cccc(C(=O)O)c1 | 2% | 43* | -10% | 104* | ? | -1%
Cn1nnc2cc(NC(=O)Nc3cccc(C(F)(F)F)c3)ccc21 | -2% | 1 | 1% | 18 | · | 0%
CC1(C(=O)NS(=O)(=O)C2CC2)CCN(C(=O)COCc2ccccc2)C1 (stereo not drawn) | · | · | 11% | · | · | ·
Cc1ccc(C)c2sc(NC(=O)c3ccc(N4C(=O)CCC4=O)cc3)nc12 | ? | -2 | -3% | -11 | 49% | 43%
CN1C2=C(C#N)C(c3ccccc3)(C(F)(F)F)NC(=O)N2c2ccccc21 (stereo not drawn) | 8% | 0 | 6% | -16 | · | 7.4µM*
Cc1ccc(/C(N)=N/OC(=O)/C=C/c2ccccc2)cc1 | -2% | 23* | 41% | 55 | 52% | 48%
O=C(O)C(=O)/C(=C\c1ccc([N+](=O)[O-])cc1)c1ccc2ccccc2n1 | 8% | 27* | 4% | 49* | 305% | i
COCCn1cnc2c1c(=O)n(CC(=O)NC(=O)NC(C)(C)C)c(=O)n2Cc1ccccc1 | 3% | -3 | -13% | -3 | ? | 0.26µM*
CC(C)c1ccc(NC(=O)NC2(C(=O)NCc3cccnc3)CCCCC2)cc1 | 4% | -2 | -2% | 20 | -1% | 2%
Nc1cc(OC(=O)c2ccc(F)cc2)nn1S(=O)(=O)c1ccccc1 | 12% | -5 | 10% | -8 | 2% | -1%
CC(=O)c1c(C)nc(Nc2nc3ccccc3s2)nc1C | -4% | 68* | -2% | 98* | 310% | i
CCOC(=O)c1c(C)oc2c(F)c(F)c(F)c(F)c2c1=O | 10µM* | 1 | 1% | 4 | -13% | 14%
O=C1CN(C(=O)c2ccc(Br)o2)C(c2ccccc2)c2cc(F)ccc2N1 (stereo not drawn) | 1% | -6 | -6% | -12 | · | 12µM*
CC1(C)COC(Cc2ccccc2)=N1 | · | · | -1% | · | · | ·
Cc1ccc(NC(=O)COC(=O)c2ccccc2Cl)cc1S(=O)(=O)N(C)C | -21% | 32* | 7% | 71* | ? | 0%
O=C(COC(=O)c1cccc2c1C(=O)c1ccccc1C2=O)NC1CCCCC1 | ? | -7 | -24% | -11 | ? | ?
CCOC(=O)CSc1nnc2n(C3CCCCC3)c(=O)c3c4c(sc3n12)CCCC4 | 17% | -5 | -3% | 9 | -2% | ·
N/C(=N\OC(=O)COc1ccccc1)c1ccncc1 | 12% | 43* | 5% | 83* | 65% | 86%
CC1CCc2sc(C(=O)N/N=C/c3ccc(O)cc3)cc2C1 (stereo not drawn) | ? | 45* | -6% | 54* | -2% | 45%
CCN(CC(=O)Nc1cc(S(=O)(=O)N2CCCCC2)ccc1Cl)Cc1ccccc1 | ? | · | -3% | · | 10µM* | 10µM*
Oc1ccc(-c2nccc(-c3ccc(F)cc3)n2)cc1 | -24% | 81* | 2% | 88* | 125% | 109%
Cc1cccc(OCc2nn[nH]n2)c1C | 9% | -4 | 6% | -10 | 11% | -3%
SMILES | HCV inh | Cycloheximide cs | AMA1-RON2 inh | Shiga toxin inh | Pf growth 48h | Pf growth 96h
Cc1cc(C)cc(OCC(=O)O/N=C(\N)c2cccnc2)c1 | -11% | 16* | 0% | 34 | ? | 33%
CNc1ccccc1C(C)(C)c1cc(-c2ccc(F)cc2)no1 | 4µM* | -8 | -12% | -7 | ? | 8.3µM*
CC(=O)N1CCN(C(=O)COC(=O)c2ccc(S(C)(=O)=O)cc2)CC1 | -7% | · | 13% | · | · | ·
O=[N+]([O-])c1cc([N+](=O)[O-])c2nonc2c1Nc1ccccc1O | 0% | 16* | -9% | 73* | ? | 2.3µM*
O=S(CC(O)COCc1ccc(Cl)cc1)c1ccccn1 (stereo not drawn) | 6% | -2 | -7% | -13 | 7% | ·
CC(=O)N/C(=C\c1ccccc1)C(=O)NC(C)C(=O)O (stereo not drawn) | 7% | -1 | 1% | -9 | -16% | -26%
CCN(CC)CCn1c(=N)n(CC(O)c2ccc(OC)c(OC)c2)c2ccccc21 (stereo not drawn) | -12% | -1 | 7% | -14 | 9.3µM* | 4%
O=C(Nc1nnc(Cc2ccc([N+](=O)[O-])cc2)s1)Nc1ccccc1F | 7% | 3 | 1% | -3 | 0% | 12%
O=C(Nc1ccc2c(c1)OCO2)c1cc(-c2cccc(O)c2)on1 | 3% | 48* | -1% | 111* | 60% | 51%
CCCCOC(=O)Nc1cccc(C(=O)OCC)c1 | -9% | 21* | 3% | 83* | 97% | 216%
Cc1ccc(NC(=O)COC(=O)C2=NNC(=O)CC2)c(Br)c1 | -30% | · | 0% | · | · | ·
CCc1nnc2c(NCCc3ccccc3)nc3ccccc3n12 | -22% | -3 | 2% | 2 | 5% | 5%
Cc1sccc1/C=N/NC(=O)c1ccco1 | 13% | 7 | 0% | -22 | -8% | ?
O=C(Nc1ccc2c(c1)OCCO2)C(=S)NCc1ccccc1 | 17% | 49* | 107% | 82* | 287% | 46%
CCC(=O)Nc1cccc(C(=O)OCC(=O)c2ccccc2Cl)c1 | 2% | 31* | -2% | 74* | 36% | 37%
CCOc1ccc(NC(=S)N(CCCN2CCOCC2)Cc2cn(C)c3ccccc23)cc1 | 10µM* | -1 | ? | 6 | ? | ?
Cc1nc(NCCc2ccccc2)sc1C(=O)O | 3% | 21 | 1% | 41* | 137% | 111%
CC1CCc2c(C(=O)Nc3ccccn3)csc2C1 (stereo not drawn) | ? | 47* | -9% | 70* | 182% | 100%
CCNC(=O)C1(C)CCN(C(=O)c2c(F)cccc2F)C1 (stereo not drawn) | · | · | -1% | · | · | ·
CC(C)N=C(NS(=O)(=O)c1ccc(Br)cc1)c1ccc(Cl)cc1 | 8% | -4 | -13% | -2 | 0% | 63%
COc1cc(OC)c(OC)cc1/C=N/N(C)c1ccccc1 | 8.9µM* | 17 | 32µM* | 33 | · | -98%
C=CCNc1nc(NCc2ccccc2)c(C#N)c2c1CN(C)CC2 | 18µM* | 1 | 0% | -15 | ? | 27%
Cc1noc(C)c1COC(=O)CCCc1c[nH]c2ccccc12 | -5% | -3 | -14% | -6 | 12µM* | ?

Screening results deposited in PubChem by National Center for Advancing Translational Sciences (NCATS).
